# Sampled rows, rich in hits. Any-hit rate of the full collection: about 8.1%.
# MITF inh = MITF inhibition | AID 2240 | inhibition, % (no concentration beside the values) | TRPM1 promoter luciferase, luminescence, 24 h | 37,000 compounds, 0.28% hits; in the data active means inhibition above about 85%;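 further: human melanocyte line stably carrying TRPM1 promoter luciferase reporter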
# Hedgehog inh = blocks Sonic Hedgehog signaling. Shh-LIGHT2 Gli-luciferase reporter, 30 h. inhibition, % (test concentration not listed). 22,000 compounds, 2.1% hits. AID 2313;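 active means mean inhibition across valid replicates above about 65%, limit read from the data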;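 further: pathway switched on by Shh-conditioned medium diluted 1 in 25 in low serum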
# NOMO-1 viab = STK33 inhibitor candidate reducing NOMO-1 cell viability; inhibition, % (concentration not given with the values); 37,000 compounds, 7.5% hits; NOMO-1 AML viability, CellTiter-Glo luminescence, 72 h; AID 2330; in the data active means inhibition above about 80%
# * hit, by the source's call; ? = inconclusive; · = no result given.
SMILES,MITF inh,Hedgehog inh,NOMO-1 viab
C[C@@H]1CN([C@H](C)CO)C(=O)Cc2cc(NC(=O)CCC(F)(F)F)ccc2O[C@H]1CN(C)Cc1ccc(C(=O)Nc2ccccc2N)cc1,-20,·,44
C[C@H]1CN([C@@H](C)CO)C(=O)c2cc(NS(=O)(=O)c3ccc(F)cc3)ccc2O[C@H]1CN(C)Cc1ccc2c(c1)OCO2,-2,23,93*
Cc1ccc(NC(=O)CSc2nc(-c3cccs3)cc(C(F)(F)F)n2)c([N+](=O)[O-])c1,21,·,107*
COc1ccc2c(c1OC)C(=O)O[C@@H]2[C@H]1c2c(cc3c(c2OC)OCO3)CCN1C,-20,43,31
Cc1ccc(/C(C#N)=C/c2ccc(N(C)C)cc2)cc1,42,-88,116*
O=C(Cn1cnc2ccccc2c1=O)Nc1cccc(Cl)c1Cl,12,·,9
C[C@@H]1CN([C@@H](C)CO)C(=O)c2cc(NC(=O)Nc3ccc4c(c3)OCO4)ccc2O[C@@H]1CN(C)S(=O)(=O)c1ccc(F)cc1,-3,23,30
C[C@H](CO)N1C[C@H](C)[C@H](CN(C)Cc2ccc(Oc3ccccc3)cc2)Oc2ccc(NC(=O)c3ccncc3)cc2CC1=O,-4,34,47
COC(=O)c1cccc(NC(=O)CSc2nc3cc4ccccc4cc3[nH]2)c1,-28,·,58
CN(c1ccc(OCC(=O)O)cc1)S(=O)(=O)c1ccc(F)cc1,-5,·,19
COC(=O)C(NC(=O)c1ccc([N+](=O)[O-])o1)C(C)C (centres undefined),-9,·,113*
COC(=O)c1cc(NC(=O)CSC2=NCCS2)cc(C(=O)OC)c1,-18,·,93*
Cc1ccc(S(=O)(=O)Nc2ccc(Br)cc2CNc2nc3ccccc3n2C)cc1,13,·,23
Cc1cc(OCC(=O)Nc2ccccc2C(=O)NC2CCCCC2)ccc1Br,-5,·,29
C[C@@H]1CN([C@H](C)CO)C(=O)c2cccc(NC(=O)c3nc4ccccc4s3)c2O[C@@H]1CN(C)Cc1ccccc1,-22,21,55
Cc1csc(NC(=O)CSc2nc(C34CC5CC(CC(C5)C3)C4)ccc2C#N)n1,63,75*,105*
COc1ccc(CN(CCN(C)C)c2ccccn2)cc1,7,-33,26
O=C(CSc1nc2ccccc2[nH]1)Nc1cccc(C(F)(F)F)c1,-16,·,43
COc1ccc(S(=O)(=O)Nc2ccc3c(c2)C(=O)N([C@H](C)CO)C[C@H](C)[C@@H](CN(C)Cc2ccc(C(F)(F)F)cc2)OCCCC[C@@H](C)O3)cc1,37,17,?
CCCCCCCCC/C=C/CCCCC(=O)C1C(=O)CCC(O)C1=O (centres undefined),30,-8,109*
COc1cc(NC(=O)CCC(=O)O)ccc1NC(C)=O,12,·,-5
COc1ccc(C(OC(=O)c2ccccc2)c2nccc3ccccc23)cc1 (centres undefined),-14,·,105*
COc1ccc(NC(=O)C2=C(C)NC(=S)NC2c2cccc([N+](=O)[O-])c2)c(OC)c1 (centres undefined),-10,·,-11
C[C@@H]1CN([C@@H](C)CO)C(=O)c2cc(NC(=O)Nc3ccc(F)cc3)ccc2O[C@@H]1CN(C)Cc1ccc(Oc2ccccc2)cc1,51,40,117*
Cc1ccc(S(=O)(=O)Nc2ccc3c(c2)C(=O)N([C@@H](C)CO)C[C@@H](C)[C@@H](CN(C)C(=O)Nc2ccc(C(F)(F)F)cc2)O3)cc1,12,-12,111*
O=S1(=O)NC(=NCCOCc2ccc(Cl)cc2)c2ccccc21,-3,·,16
C[C@H]1CN([C@@H](C)CO)C(=O)c2cccc(NC(=O)Nc3ccc(C(F)(F)F)cc3)c2O[C@H]1CN(C)Cc1ccc(C(=O)O)cc1,-5,-2,7
COC(=O)c1cc(OC)c(OC)cc1NC(=O)COc1ccc2ccccc2c1Br,-6,·,-17
NC(=Nc1ccccc1)NC(=O)c1nc(Cl)c(N)nc1N,-84,13,119*
C[C@@H]1CN([C@@H](C)CO)C(=O)c2cc(NC(=O)Nc3ccc(C(F)(F)F)cc3)ccc2O[C@H]1CN(C)C(=O)Nc1cccc2ccccc12,-8,-3,44
